Data on 17 compounds can be found in PubChem BioAssay (NCATS).

The subject of one test is C33A. The test can be described thus: Primary qHTS to identify gynecologic anti-cancer compounds using libraries of approved drugs and bioactive compounds (AID 1345084). Note: nearly all actives have a fitted effect of over 55% in size. Particulars: Gynecologic cancer cell panel viability, ATPlite luminescence, 48 h; series mostly up to 57.5 µM. In outline: (§1)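 48 h compound exposure at 37 C, 5% CO2; five-point qHTS. ATPlite luminescence readout of cell ATP.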

Another test relates to CAOV3. The description is as above. To be noted: Gynecologic cancer cell panel viability, ATPlite luminescence, 48 h; series mostly up to 57.5 µM. In outline:
as §1
In general terms: In ATP-based viability assays light output follows the ATP content of the culture.

Another test relates to CASKI. The description is as above. Particulars: Gynecologic cancer cell panel viability, ATPlite luminescence, 48 h; series mostly up to 57.5 µM. In outline: as §1
In another test the test system is Es-2. The description is as above. To be noted: Gynecologic cancer cell panel viability, ATPlite luminescence, 48 h; series mostly up to 57.5 µM. In outline: as §1
In another test the test system is HeLa. The test is described as above. To be noted: Gynecologic cancer cell panel viability, ATPlite luminescence, 48 h; series mostly up to 57.5 µM. In outline: as §1
In the next test the test system is Hek293T. The description is as above. To be noted: Gynecologic cancer cell panel viability, ATPlite luminescence, 48 h, control line for the selectivity index; series mostly up to 57.5 µM. In outline: as §1
The subject of another test is JEG-3. The description is as above. Particulars: Gynecologic cancer cell panel viability, ATPlite luminescence, 48 h; series mostly up to 57.5 µM. In outline: as §1
The next test relates to PA-1. The description is as above. To be noted: Gynecologic cancer cell panel viability, ATPlite luminescence, 48 h; series mostly up to 57.5 µM. In outline: as §1
For a further test, the system named is SKOV3. The description is as above. Particulars: Gynecologic cancer cell panel viability, ATPlite luminescence, 48 h; series mostly up to 57.5 µM. In outline:
as §1

In another test the test system is Tov-21-G. The description is as above. Particulars: Gynecologic cancer cell panel viability, ATPlite luminescence, 48 h; series mostly up to 57.5 µM. In outline: as §1
A further test deals with Tov112D. The test is described as above. To be noted: Gynecologic cancer cell panel viability, ATPlite luminescence, 48 h; series mostly up to 57.5 µM. In outline: as §1
Test [1] can be described thus: qHTS assay to identify inhibitors of the type 1 interferon - major histocompatibility complex class I in skeletal muscle: Counter screen cell viability and HiBit confirmation (AID 1347412). Note: nearly all actives have a fitted effect of over 60% in size. Particulars: iHSKM muscle cells + IFN-b, HiBiT or CellTiter-Glo, 24 h. In outline: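 CRISPR HLA-B*08:01-HiBit immortalized human myoblasts (C25cl48) stimulated with 4 ng/ml IFN-beta and compounds (12-point 1:3, top 46 uM final) for 24 h at 37 C. Duplicate plates read by HiBit lytic luminescence or CellTiter Glo ATP.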
Background: qHTS replaces the single test concentration by a dilution series.

Another test relates to OV90. The test can be described thus: Primary qHTS to identify gynecologic anti-cancer compounds using libraries of approved drugs and bioactive compounds (AID 1345084). Note: nearly all actives have a fitted effect of over 55% in size. To be noted: Gynecologic cancer cell panel viability, ATPlite luminescence, 48 h; series mostly up to 57.5 µM. In outline:
as §1

Inconclusive results are not listed. Unmarked numbers belong to inactive results. Active and inactive are the calls of the source. Calls come from the whole dose curve; as a rule, active = well fitted curve in the direction sought with a large enough effect; inconclusive = small, poorly fitted or top-dose-only effect, or another doubt; inactive = no such curve, though single readings can be large; an effect the other way counts as inactive or inconclusive.
% is set by controls: 0 for no effect and ±100 for the full control effect; potency is the fitted concentration of half-maximal effect.

As for `CCCCc1nc2cc(/C=C/C(=O)NO)ccc2n1CCN(CC)CC`, the Potency was 5.01 µM (active) with C33A; 8.91 µM (active) with CAOV3; 5.62 µM (active) in the test on CASKI; 3.16 µM (active) in the test on Es-2; 2.51 µM (active) with HeLa; 3.16 µM (active) in the test on Hek293T. The Potency was 3.16 µM (active) in the test on JEG-3; 0.631 µM (active) in the test with PA-1; 3.98 µM (active) with SKOV3; 7.94 µM (active) in the test with Tov-21-G; 3.16 µM (active) in the test on Tov112D; 1.11 µM (active) in [1] (HiBiT). The activity change, negative = inhibition in test [1] (Viability, at 45.9 µM (top of the series)) was 3.05%.

On to `Cc1cc(C(N)=O)ccc1-n1c(CCC(=O)O)ccc1-c1ccc(-n2ccnc2)cc1`, for which the Potency result in the test with C33A, in the test on CAOV3, with CASKI, in the test with Es-2, in the test on HeLa and in the test on Hek293T was “inactive” throughout. The Potency result in the test on OV90, with PA-1, in the test with Tov-21-G and in the test on Tov112D was “inactive” each time.

On to `O=C(O)c1ccc(CN2CCC(CN[C@@H]3C[C@H]3c3ccccc3)CC2)cc1`, for which the Potency entry in the test with C33A, in the test on CAOV3, with CASKI, in the test on Es-2, with HeLa and in the test on Hek293T was “inactive” each time. Also, the Potency result in the test with OV90, in the test with PA-1, with Tov-21-G and in the test on Tov112D was “inactive” each time.

With `COc1ccc([C@@]2(O)c3c(ccc(CC=C(C)C)c3O)NC(=O)[C@@H]2OC)cc1`, the Potency result in the test with C33A, with CAOV3, in the test on CASKI, with Es-2, in the test on HeLa and in the test on Hek293T was “inactive” throughout. The Potency entry in the test on OV90, in the test with PA-1, in the test with SKOV3, in the test with Tov-21-G and in the test with Tov112D was “inactive” each time.

As for `CS(=O)(=O)NCC1CCC(Nc2nc3c(s2)CCSc2ccccc2-3)CC1` (stereo unspecified), the Potency entry in the test with C33A, in the test on CAOV3, in the test on CASKI, in the test on Es-2, with HeLa and in the test with Hek293T was “inactive” each time. For the same compound, the Potency entry with JEG-3, in the test on Tov-21-G and in the test on Tov112D was “inactive” in each case.

In the case of `O=C1OCc2cc3cccc(O[C@@H]4O[C@H](CO)[C@@H](O)[C@H](O)[C@H]4O)c3c(O)c21`, the Potency entry with C33A, with CAOV3, with CASKI, in the test on Es-2, in the test on HeLa and in the test with Hek293T was “inactive” in each case. The Potency entry with JEG-3, with PA-1, with SKOV3, in the test with Tov-21-G and in the test with Tov112D was “inactive” each time.

With `CC1(C)CC2C(C1)C(C)(O)C13CC1(COC3=O)C2O` (stereo unspecified), the Potency result with C33A, in the test on CAOV3, with CASKI, with Es-2, in the test with HeLa and in the test with Hek293T was “inactive” throughout. For the same compound, the Potency result in the test with OV90, in the test on PA-1, in the test with SKOV3, in the test on Tov-21-G and with Tov112D was “inactive” each time.

Regarding `CC(=O)OC1/C(C)=C/C(=O)C(OC(C)=O)C(C)(C)/C=C/C(C)C(=O)C2(OC(C)=O)CC(C)C(OC(=O)c3ccccc3)C12` (stereo unspecified), the Potency result with C33A, with CAOV3, in the test on CASKI, in the test on HeLa, in the test with Hek293T and in the test on JEG-3 was “inactive” throughout. Besides, the Potency result in the test on OV90, in the test on SKOV3, in the test on Tov-21-G and with Tov112D was “inactive” throughout.

In the case of `Cc1cc(Nc2ccc(NC(=O)c3ccc(Nc4ccnc5ccccc45)cc3)cc2)nc(N)n1`, the Potency in the test with C33A is 5.62 µM (active); in the test on CAOV3, 2.24 µM (active); in the test on CASKI, 3.55 µM (active); with HeLa, 11.2 µM (active); in the test on Hek293T, 25.1 µM (active); in the test on JEG-3, 28.2 µM (active). Also, the Potency with OV90 was 3.98 µM (active); with PA-1, 20 µM (active); in the test with SKOV3, 3.98 µM (active); in the test with Tov-21-G it was 10 µM (active); in the test on Tov112D it was 25.1 µM (active).

In the case of `Cc1c[nH]c2nccc(Oc3c(F)cc(Nc4cc(Cl)nc(N)n4)cc3F)c12`, the Potency result with C33A, in the test on CAOV3, in the test with CASKI and in the test with OV90 was “inactive” throughout. In addition, the Potency with Es-2 is 12.6 µM (active); in the test on HeLa it was 7.94 µM (active); in the test with Tov112D, 7.94 µM (active).

For `CC(=O)O[C@@H]1C[C@H](O)[C@@]23CO[C@H](O)[C@]1(C)C2C[C@@H](O)[C@]1(C)C3C(=O)[C@H](OC(C)=O)[C@@]2(C)[C@H](c3ccoc3)C[C@H]3O[C@]321` (stereo partly specified), the Potency in the test with C33A is 1.12 µM (active); with CAOV3, 1.12 µM (active); with Es-2, 0.501 µM (active); in the test on Hek293T it was 2.51 µM (active); in the test with PA-1, 0.562 µM (active); in the test on Tov112D it was 0.316 µM (active). Besides, the Potency entry in the test with CASKI and with JEG-3 was “inactive” in each case.

`NC(=O)c1cccc(-c2cc(OC(=O)NC3CCCCC3)ccc2O)c1`: the Potency entry in the test on C33A, in the test with CAOV3, in the test with CASKI, in the test with Es-2, in the test with HeLa and in the test on JEG-3 was “inactive” in each case. In addition, the Potency entry in the test on OV90, in the test on PA-1 and with SKOV3 was “inactive” in each case.

As for `Nc1nc(Nc2ccc(S(N)(=O)=O)cc2)n(C(=S)Nc2c(F)cccc2F)n1`, the Potency entry with C33A, with CAOV3, in the test on CASKI, in the test with Es-2, in the test with JEG-3 and in the test with OV90 was “inactive” throughout. Moreover, the Potency entry with PA-1 and in the test on SKOV3 was “inactive” each time. Further, the Potency in the test on HeLa is 15.8 µM (active).

Turning to `COc1c(/C=C/C(C)(C)O)ccc2c1C(=O)OCc1cc(C)cc(O)c1O2`, the Potency entry in the test with C33A, with CAOV3, in the test with CASKI, with Es-2, in the test with HeLa and in the test with JEG-3 was “inactive” in each case. The Potency result in the test with OV90, in the test with PA-1, in the test on Tov-21-G and with Tov112D was “inactive” in each case.

On to `CC1(C)CC[C@]2(C(=O)O[C@@H]3O[C@H](CO)[C@@H](O)[C@H](O)[C@H]3O)CC[C@]3(C)C(=CCC4[C@@]5(C)C[C@@H](O)[C@H](O)[C@@](C)(CO)C5CC[C@]43C)C2[C@@H]1O` (stereo partly specified), for which the Potency result in the test with C33A, in the test with CAOV3, with CASKI, with HeLa, in the test with Hek293T and in the test with JEG-3 was “inactive” each time. Also, the Potency entry in the test with OV90, with PA-1, with SKOV3, with Tov-21-G and in the test with Tov112D was “inactive” throughout.

As for `CCN1CCN(Cc2ccc(Nc3ncc(F)c(-c4cc(F)c5nc(C)n(C(C)C)c5c4)n3)nc2)CC1`, the Potency entry with C33A, with CAOV3, in the test on CASKI, with Es-2, in the test on Hek293T and with JEG-3 was “inactive” each time. Moreover, the Potency entry with OV90 and in the test with Tov112D was “inactive” each time. Further, the Potency is 8.83 µM (active) in test [1] (HiBiT) and 22.2 µM (active) in test [1] (Viability).

`CS(=O)(=O)c1ccc(-c2nnc(/C=C/c3nnc(-c4ccc(C#N)cc4)o3)n2-c2ccccc2Cl)nc1`: the Potency entry in the test on C33A, in the test with CAOV3, in the test on CASKI, with Es-2, in the test with HeLa and in the test on JEG-3 was “inactive” throughout. The Potency result in the test with OV90, in the test on PA-1, in the test with SKOV3, with Tov-21-G and in the test on Tov112D was “inactive” each time.
